Over roughly 1,700 compounds, “T3 sensor activation Q score (MG/GFP ratio z-score vs DMSO controls)” has its median near 0.25; the highest 2% begin near 1.9. Many of the other results were omitted from the sample, so the highest values are more common in it than they were.

The test system of this assay is ppGalNAc-T3 sensor. The experiment in a line: T3 sensor activation Q score (MG/GFP ratio z-score vs DMSO controls) (SD units); higher = more sensor activation (inhibition of ppGalNAc-T3 glycosylation). The settings on record: HEK293 sensor cells; 10 µM; 6 h. As to the method:
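Cells were treated with compound at 10 uM for 6 h, then MG/GFP ratio was read by flow cytometry (10,000 cells per well, duplicate wells). Q = (R - R_neg)/SD_neg relative to DMSO vehicle controls; the signal rises when the glycosyltransferase is inhibited.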
On to `CC12CCC3C(CC=C4CC(O)CCC43C)C1C/C(=C\N1CCCC1)C2=O` (stereo not given), for which the “T3 sensor activation Q score” value is 1.9.

Turning to `FCCN(CCF)c1cccc(Cl)c1`, the “T3 sensor activation Q score” value was found to be 1.9.

Turning to `CC12CCC3C(CCC4Cc5[nH]c6ccccc6c5CC43C)C1CCC2O` (stereo not given), the “T3 sensor activation Q score” value was 0.6.

As to `O=c1cccc2n1C[C@H]1C[C@@H]2CN2CCCC[C@@H]12`, the “T3 sensor activation Q score” value amounted to 0.2.

Turning to `Nc1nc(N)c2cnnn2n1`, the “T3 sensor activation Q score” value worked out at 0.5.

`NC(=S)c1cn([C@@H]2O[C@H](CO)[C@@H](O)[C@H]2O)c2ncnc(N)c12`: the “T3 sensor activation Q score” value was found to be 4.95.

For the molecule `O=C1N(c2nncs2)CCN1[N+](=O)[O-]`, the “T3 sensor activation Q score” value came out at 2.65.

Regarding `Cn1cc(C=O)c2nccnc21`, the “T3 sensor activation Q score” value was -1.5.

In the case of `CC(=O)Nc1cc([As](=O)(O)O)ccc1O`, the “T3 sensor activation Q score” value worked out at 1.4.

With `O=C(NC(=O)c1c(F)cccc1F)Nc1cc(Cl)c(F)c(Cl)c1F`, the “T3 sensor activation Q score” value is -0.65.

Consider `CC[C@@]1(O)C(=O)OCc2c1cc1n(c2=O)Cc2cc3ccccc3nc2-1`, for which the “T3 sensor activation Q score” value was -1.75.

For the molecule `CCC1CCC(C)N(N=O)C1` (stereo not given), the “T3 sensor activation Q score” value is 1.05.

Take `C[C@H]1CC[C@@]2(C)[C@@H](CC[C@@H]3[C@@H]2CC[C@]2(C)[C@@H](O)CC[C@@H]32)C1`: the “T3 sensor activation Q score” value came out at 3.

In the case of `CC1(C)CC(=O)CC(C)(C)N1O`, the “T3 sensor activation Q score” value stood at -1.9.

In the case of `COc1ccc2c(c1)NP(=S)(Oc1ccccc1)N2` (stereo not given), the “T3 sensor activation Q score” value is -0.15.

Regarding `C=CCNC(=S)Nc1ccc(OC(=O)Nc2ccc(Cl)c(Cl)c2)cc1`, the “T3 sensor activation Q score” value amounted to 0.4.

Consider `CCOC(=O)c1ccc2[nH]c(-c3ccc(S(=O)(=O)F)cc3)cc(=O)c2c1`, for which the “T3 sensor activation Q score” value came to 0.95.

Take `Oc1cccc2nc3ccccc3nc12`: the “T3 sensor activation Q score” value was -0.35.

Take `C1CC2NCCC3NCCC(N1)N32` (stereo not given): the “T3 sensor activation Q score” value is -0.95.

Take `CN1C(=O)CC[C@@]2(C)C1=CC[C@@H]1[C@@H]2CC[C@@]2(C)[C@H]1CC[C@]2(C)O`: the “T3 sensor activation Q score” value was determined as 0.4.

Regarding `CN1C2c3ccccc3C3C4c5ccccc5C(C31)C(C2[N+](=O)[O-])N4C` (stereo not given), the “T3 sensor activation Q score” value was 1.1.

Consider `CC(CC(C#N)(c1ccccc1)c1ccccc1)N1CCCCC1` (stereo not given), for which the “T3 sensor activation Q score” value came out at 0.05.

For `c1ccc2nc(OCCN3CC3)ccc2c1`, the “T3 sensor activation Q score” value is 1.

Consider `c1ccc2c(c1)Sc1ccccc1N2CC1CN2CCC1CC2` (stereo not given), for which the “T3 sensor activation Q score” value stood at -0.15.

In the case of `O=C(OC1CCCCC1)c1ccccc1C(=O)OC1CCCCC1`, the “T3 sensor activation Q score” value is 0.2.

For the origin of these results see the supplement of paper PMC5407854, “Inhibitor of ppGalNAc-T3-mediated O-glycosylation blocks cancer cell invasiveness and lowers FGF23 levels” (eLife, 2017).
